Source: PubChem BioAssay (National Center for Advancing Translational Sciences (NCATS))
CHX counter = counter-screen for Shiga toxin inhibitors: cycloheximide protein synthesis inhibition; cell reporter, cycloheximide protein synthesis inhibition counterscreen; max response, %; 300,000 tested, 12% active; in the data active = max response mostly above about 13%, no sharp cut-off; inactive = mostly below about 14%; also: read at 38.3 µM for the half of the compounds with a filed dose; 0% is about no effect
Marburg entry inh = blocks Marburg virus binding to or entry into cells; Marburg virus pseudotyped entry inhibition, cell reporter; Potency, µM (doses to about 37.8 µM), for the others: at the top dose activity change, negative = inhibition, hits mostly inhibitors; 300,000 tested, 1.8% active; calls by dose curve; tested in HEK293 cells; also: potency is read from the fitted curve at half-maximal effect; % is scaled to controls: 0 for no effect and ±100 for the full control effect
Shiga toxin inh = inhibitors of Shiga toxin in Vero cells; inhibition, % at 38.7 µM; 290,000 tested, 9.2% active; Vero cells, Shiga toxin protein synthesis inhibition reporter; in the data active = inhibition mostly above about 28%, no sharp cut-off; inactive = mostly below about 43%; also: 0% is about no effect
LASV entry inh = blocks Lassa virus binding to or entry into cells | Potency, µM (top dose mostly 37.9 µM), for inactives: at the highest dose activity change, negative = inhibition, usual class: inhibitors | 300,000 tested, 1.2% active | AID 540256 | Lassa virus pseudotype entry inhibition, cell reporter; calls by dose curve; tested in HEK293 cells; also: potency is read from the fitted curve at half-maximal effect; % is scaled to controls: 0 for no effect and ±100 for the full control effect; nearly all actives have a fitted effect of over 50% in size
* = called active by the depositor; u = inconclusive; x = no result shown; + = active, no number; [ ] = another dose, or the depositor's remark. In the library only some 12% were active in any assay of this set; here they are far more common.

SMILES	CHX counter	Marburg entry inh	Shiga toxin inh	LASV entry inh
COc1ccc(CCN2CCC(Nc3nc4ccccc4n3Cc3ccc(F)cc3)CC2)cc1	-6	4.1µM*	-17	u
O=C(O)CCc1ccc(-c2ccccc2)n1-c1cccc(C(=O)O)c1	131*	x	174*	x
N#CCCN1CCN(C2=NC(=O)C(=C3CCCCC3)S2)CC1	35*	u	61	16%
COc1ccc(C(O)Cn2cc([N+](=O)[O-])nc2C)cc1 (stereo not given)	-2	3%[46.1 µM]	-5	27%
COc1cc2c(Cc3ccccc3)cncc2cc1O	x	12%	x	-4%
CN(C(=O)COC(=O)c1ccc(Cl)cc1N)C1CCCCC1	21*	-10%[46.1 µM]	13	-8%
CCOc1ccccc1NC(=O)COC(=O)c1cn(CC)c2nc(C)ccc2c1=O	x	10%[46.1 µM]	x	-3%[46.1 µM]
CCc1ccc(NC(=O)c2cc3ccccn3n2)cc1	x	x	x	26%[46.1 µM]
CCCCOc1cccc(-c2cc(C(=O)NNC(=S)NCC)c3ccccc3n2)c1	28*	-9%	40	30%[14.3 µM]
CN(C)c1ccc(/C=N/n2c(COc3ccccc3)n[nH]c2=S)cc1	4	5%	2	0.92µM*
O=C(COC(=O)c1n[nH]c2ccccc12)Nc1cccc(S(=O)(=O)N2CCOCC2)c1	6	-13%[46.1 µM]	28	8%
Nn1c(SCc2c(F)cccc2F)nnc1-c1ccccn1	32*	u	90*	6%
COC(=O)c1ccc(OC(=O)/C=C/c2ccco2)cc1	26*	-7%[46.1 µM]	36*	-1%[46.1 µM]
COc1ccc(N=Cc2c(O)n(Cc3cccs3)c(=O)[nH]c2=O)cc1	-2	x	-13	x
Cc1cc(NC(=O)c2ccccc2)no1	51*	u	73*	u
O=C(/C=C/c1ccco1)NC(=S)Nc1ccccc1O	19*	7%[46.1 µM]	92*	16%
CCc1ccc(OCc2ccc(C(=O)OC)o2)cc1	67*	x	154*	x
COc1ccc(C(=O)Nc2sc3c(c2C(N)=O)CCCC3)cc1OC	42*	x	60*	x
O=C(N=C1SCC(=O)N1c1ccccc1Cl)c1ccco1	30*	3%	104*	18%
Cc1ccc(Oc2ccc(Cl)cc2N)cc1	38*	-24%[46.1 µM]	100*	8%
CC(C)=CCCC(C)=CCON=C1C[C@@H](O)[C@@H](O)[C@@H]2[C@H]3C(=O)N(c4cccc(Oc5ccccc5)c4)C(=O)[C@@H]3CC[C@H]12	x	26%[14.2 µM]	x	x
CCc1ccc(NC(=O)CSc2nc3ccccc3c(=O)n2CCCC(=O)N2CCCC2)cc1	-3	9.2µM*	-20	26µM*
Cc1ccc(C(C)C)cc1S(=O)(=O)NC1CC(C)(C)NC(C)(C)C1	1	13µM*	-1	u
Cc1ccccc1Nc1nc(-c2cccnc2)nc2ccccc12	1	x	13	x
CC1C(=O)N2CCCc3cc(NC(=O)c4ccccc4C(F)(F)F)cc1c32 (stereo not given)	x	-8%	x	-4%
SMILES	CHX counter	Marburg entry inh	Shiga toxin inh	LASV entry inh
CC(=O)c1ccc(NC(=O)c2ccc(-n3cnnn3)cc2)cc1	x	4%[46.1 µM]	x	4%
CC1=C(C)C(=O)C(CCCCC#CCCCC#CCO)=C(C)C1=O	-2	u	-12	21µM*
CN1CCN(C(=S)c2ccc(-c3cccc(Cl)c3Cl)o2)CC1	40*	u	+	-13%
COc1ccc(C(=S)N2CCOCC2)cc1OS(=O)(=O)c1ccccc1[N+](=O)[O-]	28*	16%[46.1 µM]	46	1%
Cc1[nH]nc(N)c1-c1ccccc1	0	x	22	x
CC(=O)NCC1CCCN(C(=O)c2oc3c(F)cccc3c2C)C1 (stereo not given)	14	x	26	x
CC(C(=O)Nc1ccccc1-c1ccccc1)N1CCN(C(=O)c2ccco2)CC1 (stereo not given)	x	0%	x	x
CCOC(=O)N1CCN(Cc2nc(N)nc(Nc3ccc(C)cc3C)n2)CC1	-4	-6%[46.1 µM]	16	x
CSc1ccccc1OCc1cc(C(=O)N2CCSCC2)no1	61*	u	99*	u
CCCCn1c(N)c(N(Cc2ccccc2OC)C(=O)COc2ccc(F)cc2Cl)c(=O)[nH]c1=O	-1	x	2	x
CC(=O)Nc1cccc(OCC(=O)NS(=O)(=O)c2ccc(Cl)cc2)c1	10	-28%	10	0%
COc1cc(/C=N/O)ccc1Oc1ccc([N+](=O)[O-])cc1[N+](=O)[O-]	5	u	-3	-17%
FC(F)(F)c1ccc(N2CCOCC2)c(Nc2nc3ccccc3n3cnnc23)c1	-1	4.1µM*	-20	u
OC(c1ccccc1)c1nccc2ccccc12 (stereo not given)	1	u	16	-2%
CC(=O)Nc1ccc(S(=O)(=O)Nc2ccccc2C(=O)N2CCCC2)cc1	-5	3%[46.1 µM]	-4	-3%
